Some of the results follow. Unmarked numbers belong to inactive results. Cut-off read from the data, not from the text of the source: active = inhibition above about 20%; inactive = the rest.
Molecular target: Neuropeptide Y receptor type 1 (Homo sapiens) (UniProt P25929)
Experiment: blockade of human NPY-Y1 in cells – counter-screen for NPY-Y2 antagonist project (AID 1256);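 note: cells challenged with NPY then isoproterenol with cAMP sensed through a CNG channel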
Conditions: cell-based NPY-Y1 antagonism counterscreen; at 3.6 µM; active compounds read high

Neuropeptide Y receptor type 1 (Homo sapiens), sequence (P25929 whole entry, looked up): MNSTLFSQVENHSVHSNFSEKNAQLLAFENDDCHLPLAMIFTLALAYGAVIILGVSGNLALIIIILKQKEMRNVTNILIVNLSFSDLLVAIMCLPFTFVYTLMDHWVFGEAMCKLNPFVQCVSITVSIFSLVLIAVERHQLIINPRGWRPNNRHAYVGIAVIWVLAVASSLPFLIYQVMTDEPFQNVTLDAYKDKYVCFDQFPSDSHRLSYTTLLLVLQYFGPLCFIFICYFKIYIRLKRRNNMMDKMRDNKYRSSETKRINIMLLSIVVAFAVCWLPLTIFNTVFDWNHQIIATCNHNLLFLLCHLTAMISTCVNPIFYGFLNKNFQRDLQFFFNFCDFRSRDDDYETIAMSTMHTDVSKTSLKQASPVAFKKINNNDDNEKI

O=C(COC(=O)c1ccccc1)Nc1ccc(Cl)cc1C(=O)c1ccccc1
inhibition: 17.5%
